Experimental data as given in PubChem BioAssay (NCI).
Compounds without any hit were thinned out: in the full panel of roughly 83,000, 20% have a hit.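 Percent growth is the endpoint: 0 to 100 indicates growth inhibition (40 means 60% inhibition), 0 means no net growth, and negative values indicate cell death.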 Unmarked numbers belong to inactive results. Calls of active or inactive are those of the source. The calls were made as follows: active = growth percent below 10; inactive = the rest.

Key:
Assay in all cases: NCI-60 one-dose screen, 48 h (100 = growth as untreated, 0 = no growth, -100 = all killed)
Conditions in all cases: 10 µM unless noted
MOLT-4 leukemia = test system: MOLT-4 leukemia
SR leukemia = test system: SR leukemia
RPMI-8226 leukemia = test system: RPMI-8226 leukemia
OVCAR-8 ovarian = test system: OVCAR-8 ovarian
OVCAR-5 ovarian = test system: OVCAR-5 ovarian
OVCAR-4 ovarian = test system: OVCAR-4 ovarian
SK-OV-3 ovarian = test system: SK-OV-3 ovarian
IGROV1 ovarian = test system: IGROV1 ovarian
OVCAR-3 ovarian = test system: OVCAR-3 ovarian
HS 578T breast = test system: HS 578T breast
NCI/ADR-RES ovarian = test system: NCI/ADR-RES ovarian
T-47D breast = test system: T-47D breast
BT-549 breast = test system: BT-549 breast
MDA-MB-435 melanoma = test system: MDA-MB-435 melanoma
SW-620 colon = test system: SW-620 colon
MCF7 breast = test system: MCF7 breast
HCT-116 colon = test system: HCT-116 colon
HCC-2998 colon = test system: HCC-2998 colon
KM12 colon = test system: KM12 colon

Row | Compound | growth (MOLT-4 leukemia) | growth (SR leukemia) | growth (RPMI-8226 leukemia) | growth (OVCAR-8 ovarian) | growth (OVCAR-5 ovarian) | growth (OVCAR-4 ovarian) | growth (SK-OV-3 ovarian) | growth (IGROV1 ovarian) | growth (OVCAR-3 ovarian) | growth (HS 578T breast) | growth (NCI/ADR-RES ovarian) | growth (T-47D breast) | growth (BT-549 breast) | growth (MDA-MB-435 melanoma) | growth (SW-620 colon) | growth (MCF7 breast) | growth (HCT-116 colon) | growth (HCC-2998 colon) | growth (KM12 colon)
1 | CCOC(=O)[C@@H](C)C[C@H](Cc1ccccc1)NC(=O)c1csc([C@@H](C[C@H](C(C)C)N(C)C(=O)[C@@H](NC(=O)[C@H]2C[C@H](O)CCN2C)C(C)C)OC(C)=O)n1 | 11.9% | 5.63% (active) | 5.82% (active) | 14.8% | 41.8% | 35.2% | 7.61% (active) | 20.3% | 5.22% (active) | 19.4% | 45.3% | 79.4% | -31.9% (active) | -40.9% (active) | 25.1% | 20% | -12.6% (active) | 19.6% | 5.96% (active)
2 | CCCCCCCC[n+]1ccc2ccccc2c1 | 58% | 47.8% | 13.8% | 55.7% | 88.5% | 46.4% | 62.9% | 64.1% | 50.2% | 76.1% | 95.6% | 27.1% | 32.3% | 46.2% | 75.9% | 41.1% | 46.5% | 47.4% | 46.1%
3 | Nc1ncnc2n[nH]nc12 | 86.4% | 63.1% | 43.1% | 57.8% | 59.3% | 57.6% | 13.1% | 52.2% | 75.1% | 94.7% | 67.7% | 4.78% (active) | 89.8% | 75.1% | 61.5% | 63.2% | 65.1% | 68.7% | 70.4%
4 | CC1=C(CCCOC(=O)[C@H](N)CC(C)C)C2=C(C)C3(CC3)[C@@](C)(O)C(=O)C2=C1 | 80% | 95.1% | 90% | 3.99% (active) | 22.8% | 4.85% (active) | -18.1% (active) | 2.81% (active) | -14% (active) | 79% | 3.96% (active) | 5.21% (active) | -9.68% (active) | 69.8% | 87.1% | 37.8% | 9.3% (active) | 0.215% (active) | 79.8%
5 | CCc1ccccc1[C@@H]1C[C@]2(C)CCO[C@@H]2OO1 | 105% | 102% | 100% | 96% | 109% | 96.3% | 107% | 108% | 113% | 101% | 105% | 101% | 111% | 109% | 102% | 95.7% | 96.3% | 93.7% | 101%
6 | Fc1c[c-]c(-c2ccccn2)c(F)c1.[CH3-].[Pt+2].c1ccc([PH+](c2ccccc2)c2ccccn2)cc1 | 8.87% (active) | -2.4% (active) | -8.21% (active) | 10.3% | -48.1% (active) | -2.32% (active) | 5.32% (active) | -12% (active) | -22.2% (active) | -1.24% (active) | 32.1% | -7.66% (active) | -1.42% (active) | -50.5% (active) | -11.6% (active) | -16.3% (active) | -43.8% (active) | 20.2% | 10.4%
7 | CNC12C3C4C1C1C2C3C41C(=O)N[C@H](C(=O)N(C)[C@H](C[C@@H](OC(C)=O)c1nc(C(=O)N[C@@H](Cc2ccccc2)C[C@H](C)C(=O)OC)cs1)C(C)C)C1CC1 (some centres undefined) | -1.54% (active) | -12.7% (active) | -6.94% (active) | 20.1% | 56.6% | 44.5% | 40.7% | 17% | -32.9% (active) | 32.3% | 62% | 50.9% | -34.7% (active) | -18.5% (active) | 53.1% | 15.7% | 2.93% (active) | -60.8% (active) | -9.24% (active)
8 | Clc1cccc(NCOOC2(OOCNc3cccc(Cl)c3)CCCCC2)c1 | 72.4% | -41.4% (active) | 53.1% | 30.3% | 82.5% | 107% | 94.7% | -33.2% (active) | 79.7% | 98.4% | 36.8% | 62% | 78% | 78.7% | 98.8% | 65.3% | 61.2% | 95.4% | 51.4%
9 | O=C1C2C(C(=O)[N]1[Hg][c]1ccccc1)C1(Cl)C(Cl)=C(Cl)C2(Cl)C1(Cl)Cl (centres undefined) | -2.76% (active) | -23.6% (active) | -40.8% (active) | -47.4% (active) | 73% | 5.55% (active) | 62.1% | -39.3% (active) | -85.5% (active) | -14.1% (active) | 40.6% | -36.9% (active) | -89% (active) | -78% (active) | -78.4% (active) | -55.3% (active) | -77.7% (active) | 11.7% | 74.6%
10 | CC(=O)OC[C@]1(C)C=C2C(=O)[C@](C)(O)C3(CC3)C(C)=C2[C@H]1OC(=O)N(C)CCN(C)C(=O)OC(C)(C)C | 10.5% | 14% | 32.9% | -12% (active) | 3.2% (active) | -2.23% (active) | 1.41% (active) | 1.75% (active) | -8.01% (active) | 17.5% | -2.04% (active) | 8.4% (active) | -32.8% (active) | -47% (active) | 10.4% | 2.67% (active) | 3.86% (active) | 6.65% (active) | 13%
11 | CC[C@H](C)[C@H](NC(=O)C12C3C4C1C1C2C3C41NC(C)=O)C(=O)N(C)[C@H](C[C@@H](OC(C)=O)c1nc(C(=O)N[C@@H](Cc2ccccc2)C[C@H](C)C(=O)OC)cs1)C(C)C (some centres undefined) | 17.7% | 16.6% | 2.37% (active) | 17% | 47.8% | 38.7% | 48.5% | 31.1% | -33.8% (active) | 18.6% | 89.7% | 70.1% | 5.96% (active) | -32.9% (active) | 21% | 15.2% | 6.15% (active) | 24.1% | 14.8%
12 | O=C(CC1(O)C(=O)N(Cc2ccccc2)c2ccc(Cl)cc21)c1ccc(C(=O)NCC2CCC3(CC2)OOC2(CCCCC2)OO3)cc1 (centres undefined) | -50.5% (active) | -44.2% (active) | -27.7% (active) | -27.5% (active) | 5.96% (active) | -40.2% (active) | 68% | -35.2% (active) | -83.8% (active) | -4.46% (active) | -42.7% (active) | -56% (active) | 11.8% | -67.8% (active) | -56.5% (active) | 17.4% | 3.72% (active) | 67.6% | -67.3% (active)
13 | Brc1ccc2c(c1)c(-c1nc(-c3c[nH]c4ncccc34)cs1)cn2CCN1CCCCC1 | 42% | 16.2% | 51.2% | 83.5% | 109% | 74.9% | 103% | 46.8% | 85.1% | 76.7% | 75.2% | 66.2% | 89% | 76.9% | 58.4% | 47.1% | 51% | 38.9% | 66.2%
14 | COC(=O)[C@@H](C)C[C@H](Cc1ccc(F)cc1)NC(=O)c1csc([C@@H](C[C@H](C(C)C)N(C)C(=O)[C@@H](NC(=O)[C@H]2CCCCN2C)C(C)C)OC(C)=O)n1 | 18.3% | 14.9% | 17.4% | 30% | 53.7% | 49.2% | 21.4% | 25.3% | -27.4% (active) | 34% | 25.2% | 77.3% | -18.6% (active) | -28.8% (active) | 26.9% | 22.2% | 4.23% (active) | 21.8% | 12.4%
15 | COc1ccc(/C=C\c2cc(OC)c(OC)c(OC)c2)cc1OCC(=O)Nc1nc2ccc(C(F)(F)F)cc2s1 | 16.3% | 26.5% | 21.2% | 17.5% | 94.1% | 57.4% | 10.8% | 19.3% | -51.8% (active) | -8.14% (active) | -11.8% (active) | 37.7% | 43.1% | -34.9% (active) | 28.3% | 15.1% | 13.8% | 64.7% | 17.9%
16 | COc1ccc(C2=N[C@@H](Cc3ccccc3)C(=O)Nc3ccsc32)cc1 | 35.7% | 8.97% (active) | 41.7% | 70.4% | 84.1% | 69.9% | 67.4% | 66% | 3.83% (active) | 65.4% | 28.4% | 61.1% | 51.7% | -15.7% (active) | 37.6% | 24.1% | 27.5% | 81.5% | 39.1%
